PubChem BioAssay (NCATS)
Records with an inconclusive call do not appear. A number with no mark means an inactive call. Calls of active or inactive are those of the source. The call rests on the fitted dose curve; in most records, active means well fitted cell-killing curve with a large enough effect; inconclusive means small, poorly fitted or top-dose-only effect; inactive means no such curve, though single readings can be large or run the other way.

Experiment: qHTS of pediatric cancer cell lines to identify multiple opportunities for drug repurposing: Primary screen for Rh41 cells (AID 1347108); further: nearly all actives have a fitted effect of over 70% in size;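 on activity change, negative = cytotoxic: luminescence drop marks cytotoxic hits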
Settings: Rh41 rhabdomyosarcoma viability, CellTiter-Glo luminescence, 48 h; series mostly up to 46 µM; activity change, negative = cytotoxic: at the top concentration
Text: Drug repurposing or repositioning has been offered as a strategy for drug development in oncology programs. This approach has special potential for childhood cancers and other rare or orphan diseases, where the expected return on new drug development has been a disincentive to pharmaceuticals. […] In this project we exploit the poly-pharmacology of drugs to discover new indications via phenotypic screening of a panel of 19 well-characterized cell lines derived from solid tumors seen in children and adolescents. The goal is to identify approved drugs with previously unrecognized anticancer properties that has the potential to reveal new mechanisms and biological processes involved in carcinogenesis or drug resistance. We employed a titration-based paradigm (quantitative high-throughput screening or qHTS), where all compounds were tested at multiple concentrations for their effect on cell viability. Concentration-response curves (CRCs) were derived directly from the primary screen, and both potency and efficacy values were used to identify compounds with robust bioactivity profiles. We screened the NIH Chemical Genomics Center (NCGC) Pharmaceutical Collection (NPC) and Mechanism Interrogation Plate (MIPE) small molecule collections of approved and investigational compounds against these cell lines; and measured metabolically active cells after 48 hours of compound treatment as a proxy for cell viability. […] Assay Submitter: Nathalia J. Martinez, National Center for Advancing Translational Sciences, National Institutes of Health, Rockville, MD, USA; email: natalia.martinez@nih.gov Shen, M et al. Quantitative high-throughput phenotypic screening of pediatric cancer cell lines identifies multiple opportunities for drug repurposing. Oncotarget 2017 Dec 19;9(4):4758-4772. PMID 29435139.
The cells were obtained from University of North Carolina (UNC), Pediatric Preclinical Testing Program (PPT), and Coriell Institute (CI). qHTS cell viability assay: Cells were assayed in growth media at a density of 500-1,000 cells/well. Five microliters of cells were dispensed into 1,536-well, white, solid-bottom, TC-treated plates (Greiner Bio One) using a multidrop dispenser and incubated at 37 degrees C, 5% CO2, under a humidified atmosphere for 5 hours. Twenty-three nanoliters of compounds and controls (neutral control DMSO or positive control bortezomib at final concentration of 2.3 µM) were subsequently transferred by Kalypsys pintool. For primary screens, the MIPE collection was tested at 11-point dilutions (final concentrations range from 0.78 nM to 46 µM) and the NPC collection at 8-point dilutions (final concentrations range from 0.59 nM to 46 µM). Compounds tested in follow-up screens were assayed at 11-point dilutions. Cells were incubated for 48 hours, followed by addition of 3 µL of CellTiter-Glo (Promega). After a 15 min incubation at room temperature, samples were analyzed for luminescence intensity using a ViewLux High-throughput CCD imager equipped with clear filters.
Potency means the concentration at half of the fitted maximal effect.

Row | Structure (SMILES) | activity change, negative = cytotoxic | Potency
1 | O=C(O)c1ccc(S(=O)(=O)N(Cl)Cl)cc1 | 18.8% | 
2 | Nc1nc(-c2ccccc2)c(Br)c(=O)[nH]1 | 19.3% | 
3 | CCOC(=O)C(C#N)=C(c1ccccc1)c1ccccc1 | 7.48% | 
4 | Cc1ccc(-c2ncc(Cl)cc2-c2ccc(S(C)(=O)=O)cc2)cn1 | 8.63% | 
5 | CCN1CCN(C(=O)N[C@@H](C(=O)N[C@@H]2C(=O)N3C(C(=O)O)=C(CSc4nnnn4C)CS[C@H]23)c2ccc(O)cc2)C(=O)C1=O | 18.2% | 
6 | CCc1oc2ccccc2c1C(=O)c1cc(I)c(O)c(I)c1 | 6.07% | 
7 | CCCCCCCCCCCCCC[N+](C)(C)Cc1ccccc1 |  | 18.8 µM (active)
8 | CCOc1cc(OCC)c(C(=O)CCC(=O)O)cc1OCC | 28.9% | 
9 | CCN(CC)CCOC(=O)C(Cc1cccc2ccccc12)CC1CCCO1 (stereo not given) | 1.87% | 
10 | CCCCCCCCCCCCSCCOCCO | 24.5% | 
11 | CC(=O)O[C@H]1C[C@@H]2CC[C@@H]3[C@H](CC[C@@]4(C)[C@H]3C[C@H]([N+]3(C)CCCCC3)[C@@H]4OC(C)=O)[C@@]2(C)C[C@@H]1N1CCCCC1 | 9.14% | 
12 | C[N+]12CCC(CC1)C(OC(=O)C(O)(c1ccccc1)c1ccccc1)C2 (stereo not given) | 12% | 
13 | CCCN(CCC)S(=O)(=O)c1ccc(C(=O)O)cc1 | 34.2% | 
14 | CCCCNC(=O)NS(=O)(=O)c1ccc(N)cc1 | 23.4% | 
15 | CCCCOC(=O)CC(CC(=O)OCCCC)(OC(C)=O)C(=O)OCCCC | 9.48% | 
16 | CCCCCCCCCCCCCCC[C@H](O)[C@@H](N)CO | 15.3% | 
17 | CN(C)CCN1C(=O)c2ccccc2N(C)c2ccccc21 | 6.39% | 
18 | NC(=O)C1(N2CCCCC2)CCN(CCCC(=O)c2ccc(F)cc2)CC1 | 19.2% | 
19 | NC(=O)c1ccccc1O | 3.41% | 
20 | Cc1cc(NS(=O)(=O)c2ccc(N)cc2)nc(C)n1 | 14.6% | 

Row | Structure (SMILES) | activity change, negative = cytotoxic | Potency
21 | CC(=O)OCC(=O)[C@H]1CC[C@H]2[C@@H]3CCC4=CC(=O)CC[C@]4(C)[C@H]3CC[C@]12C | 0.697% | 
22 | CCNC(=O)NCc1cccc(Cl)c1 | 11.7% | 
23 | CN1CCC(OC(c2ccccc2)c2ccccc2)CC1 | 17.2% | 
24 | NS(=O)(=O)Cc1noc2ccccc12 | 26% | 
25 | CCC1Nc2cc(Cl)c(S(N)(=O)=O)cc2S(=O)(=O)N1 (stereo not given) | 16.1% | 
26 | Cc1c[nH]c2ccccc12 | 28% | 
27 | CC(=O)OC[C@H]1O[C@@H](n2ncc(=O)[nH]c2=O)[C@H](OC(C)=O)[C@@H]1OC(C)=O | -6.5% | 
28 | CC(C(=O)O)c1cccc(Oc2ccccc2)c1 (stereo not given) | 24.2% | 
29 | CCCCCCCCOc1ccc(C(=O)c2ccccc2)c(O)c1 | 24.4% | 
30 | CCCCNc1ccc(C(=O)OCCOCCOCCOCCOCCOCCOCCOCCOCCOC)cc1 | -2% | 
31 | CC(=O)NO | 23.2% | 
32 | O=C(Nc1cccc(C2=NCCN2)c1)Nc1cccc(C2=NCCN2)c1 | 1.14% [at 16.1 µM] | 
33 | Cc1cc(C)cc(OCC2CNC(=O)O2)c1 (stereo not given) | 10.4% | 
34 | O=C(O)Cc1csc(-c2ccc(Cl)cc2)n1 | 12.3% | 
35 | CC(=O)O[C@]1(C(C)=O)CC[C@H]2[C@@H]3C=C(C)C4=CC(=O)CC[C@]4(C)[C@H]3CC[C@@]21C | 30.4% | 
36 | CN1CCN(c2c(F)cc3c(=O)c(C(=O)O)cn4c3c2SCC4)CC1 | 10.7% | 
37 | CC(=O)NCCCCCC(=O)O | 4.54% | 
38 | CC(=O)Nc1ccc(S(=O)(=O)Nc2ccc([N+](=O)[O-])cc2)cc1 | 15.8% | 
39 | Cc1ncc(CO)c(C=O)c1O | 14.9% | 
40 | CNCCc1ccccn1 | 24% | 
